The supplement of paper PMC3724861
Shown is part of a subset that was picked to be rich in hits. The hit rate among all sequences tested is not known here.

These sequences were tested on T1, Caupolican (Caup) homeodomain DNA-binding domain (assay: PBM E-score (8-mer, recovered from the published 9-mer minima) (E-score (dimensionless, -0.5 to 0.5)); Drosophila protein; higher = stronger relative binding preference, active = 0.31 or more).
T1 sequence: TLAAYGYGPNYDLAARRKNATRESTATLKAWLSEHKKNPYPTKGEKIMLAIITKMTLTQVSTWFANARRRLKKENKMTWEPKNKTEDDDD
Description: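 Protein binding microarray (PBM): in vitro transcribed/translated Caupolican (Caup) homeodomain DNA-binding domain (residues 214-303) applied at 100 nM to a universal 8-mer PBM array (Agilent AMADID 015681). The 8-mer enrichment score (E-score, range -0.5 to 0.5) was computed, and each 9-mer score is the minimum E-score of its two constituent 8-mers. The E-score is the same for a 9-mer and its reverse complement; 0.31 is the stated binding threshold.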

PBM E-score, inactive:
ACGACATA 0.299, CAATAGCC 0.0422, ATAGCCTC -0.0831, CTCTGGGC -0.214, GACATTTA 0.177, GATAAGGA 0.0879, CACTAAAG -0.125, CCCGAATC -0.201, GACGGCTA -0.167, CTATACAC 0.0914, AGTACAAA 0.26, CGAACATC 0.279, CACACAAC 0.14, CGTCGACA 0.116, ACCGCGGA -0.137, AAACACAA 0.27, AGGGCAGC -0.267, ATATGTCG 0.302, TCAACAAA 0.157, CTCTGTTA 0.107, GAAAGCAC 0.0573, ATGTCTTA 0.284, AGCCGTTC -0.195, AGCTCAAT -0.0704, ATAACAGC 0.148, ATACACCG 0.184, AAATACTT 0.1, CAACATCC 0.238, CCACCGGC -0.281, AGCGTAGC -0.111, GCCATGCC -0.149, CAAGCCCC -0.174, ACTATCGG -0.056, GTTAAAGA 0.0986, ACCATGCA 0.0966, CTATGACA 0.223, ACATATCG 0.238, GGATGTGA 0.081, TCTGTTAA 0.173, TTTACAAA 0.245, GATGTCGA 0.217, AATCCGGC -0.121, GGTATACA 0.183, CCGACAAC 0.198, AATAGCCT -0.0311, CCACAACA 0.142, ATTTACAG 0.137, CGCAGGAC -0.0855, CTTTCCTA -0.094, ATACGAAG 0.0288, GTACATAC 0.307, CCCTAGGG -0.253, AGACCGGG -0.179, ACCTACCC -0.14, AGATTGGC -0.0959, TCCGAGGA -0.0519, CTTCCAGC -0.248, CCTGTCAA 0.172, CAAGAACA 0.187, CACGCACA 0.0915, AGGTCTCA -0.08, GCGTACAC 0.217, ATATGCAA 0.123, TGCATGCA 0.0646, ACCGGTTA -0.00609, CGTAAATC -0.00723, CTACAAAA 0.123, CGCATATA 0.107, ACGTAGCT 0.0358, GGTTGTAC 0.222, AATATTGC 0.153, CAACATGG 0.295, CTGTAAGA 0.138, GAGCTCAA -0.094, GCGCCCTA -0.273, ACCTTGTC 0.306, GATGTAGC 0.166, TAATTATA 0.234, CGATGTCC 0.143, GATTGTCA 0.13, CATTGACA 0.217, AGTGACAA 0.255, GACAAAAA 0.0647, CCCACGAG -0.148, AATTTGGA 0.0747, ATATATGG 0.127, AGATGTTA 0.286, ATTTAGTC 0.0884, CGATCATC 0.0443, ACAACGTA 0.255, ACTCGCAC -0.119, CATGGATA 0.157

PBM E-score, active:
AACACGTG ≥ 0.351, AGGACATG 0.38, AACATGAG 0.351, ATGTTAAA 0.353, TATGTTAA 0.314, ATTACATC 0.374, ACGTGTAA ≥ 0.394, AACACAAT ≥ 0.319, ACATGTTA 0.452, AAGCATGT 0.356, CAACATGC 0.317, GTACACGA 0.427, ATGTACCA 0.36, ATGTCAGA 0.336, ATGTTAGC 0.314, TAAGAACA 0.313, AACTTGTA 0.364, CTTGTAAA 0.365, CATACATG 0.44, GAACACGA 0.32, GTGTTGTA 0.395, AACATGTG 0.402
